From the supplement of paper PMC3334620
The full ranking holds about 33,000 sequences; the median of “E-score (-0.5 to 0.5)” is about -0.056, and the highest 2% start at about 0.38. The list comes from a sample in which the highest values are over-represented; it also holds similar and randomly drawn sequences.

Each sequence was assayed against Stb4 (UniProt P50104) (assay: PBM E-score (8-mer binding enrichment) (E-score (-0.5 to 0.5)); higher = stronger / more preferred TF binding). Conditions: protein concentration: 200 nM; construct: GST-DNA-binding domain.
Method: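 Universal 'all 10-mer' protein binding microarrays (Agilent AMADID 015681) probed with GST-tagged S. cerevisiae TFs (full-length or DBD) made by in vitro transcription/translation (PURExpress), about 100-200 nM. Bound TF was detected with fluorescent anti-GST. Each ungapped 8-mer (which stands for itself and its reverse complement) is scored by the PBM enrichment score (E-score), a modified Wilcoxon-Mann-Whitney statistic from -0.5 to +0.5, computed with the Universal PBM Analysis Suite. Scale: above 0.35 generally sequence-specific binding.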

UniProt P50104, sequence (P50104 whole entry, the tested form may be a part): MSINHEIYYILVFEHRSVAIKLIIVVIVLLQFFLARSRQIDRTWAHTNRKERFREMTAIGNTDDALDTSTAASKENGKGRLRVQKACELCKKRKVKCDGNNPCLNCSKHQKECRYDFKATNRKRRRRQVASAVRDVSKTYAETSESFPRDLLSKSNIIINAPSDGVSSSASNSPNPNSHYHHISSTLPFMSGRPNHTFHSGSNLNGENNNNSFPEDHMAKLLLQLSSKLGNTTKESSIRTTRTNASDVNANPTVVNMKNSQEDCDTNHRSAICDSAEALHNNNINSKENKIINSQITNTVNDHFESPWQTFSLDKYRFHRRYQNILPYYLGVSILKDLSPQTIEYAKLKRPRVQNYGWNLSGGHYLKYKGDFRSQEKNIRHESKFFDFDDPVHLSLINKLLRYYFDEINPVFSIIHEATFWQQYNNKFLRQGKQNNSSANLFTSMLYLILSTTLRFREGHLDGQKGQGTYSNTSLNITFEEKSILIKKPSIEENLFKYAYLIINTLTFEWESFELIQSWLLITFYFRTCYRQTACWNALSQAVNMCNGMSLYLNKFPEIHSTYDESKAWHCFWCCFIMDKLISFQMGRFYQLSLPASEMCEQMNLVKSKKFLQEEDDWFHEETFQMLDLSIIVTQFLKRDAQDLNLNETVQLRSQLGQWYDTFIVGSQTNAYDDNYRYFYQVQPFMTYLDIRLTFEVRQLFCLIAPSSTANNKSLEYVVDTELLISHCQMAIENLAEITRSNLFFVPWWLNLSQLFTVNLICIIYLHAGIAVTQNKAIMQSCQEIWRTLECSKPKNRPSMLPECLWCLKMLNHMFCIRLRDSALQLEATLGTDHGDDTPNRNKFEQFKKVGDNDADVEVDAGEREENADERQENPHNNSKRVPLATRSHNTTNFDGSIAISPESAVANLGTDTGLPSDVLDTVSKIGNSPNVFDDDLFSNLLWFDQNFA

Sequence	PBM E-score
TGAGCTAA	-0.15
CGTCTTGC	0.125
CCCTATAC	-0.154
ATCGGTAC	0.329
CTACTGCA	-0.329
GGGATCTA	0.0821
AAATTCGT	0.117
CATAACCC	0.051
ACCGAGAC	0.357
ACGAACGC	-0.15
ACGGAAGA	0.349
GCGGATCC	0.301
ACTAGCAG	-0.298
GGTTGGTA	1e-05
AGCAGTAC	0.0047
AAGACTGA	-0.25
AGCGGAAT	0.141
ACACCCGC	0.164
AATCGGAA	0.425
GACGAGAA	-0.169
CCCCGAAA	0.34
CAATGTAA	0.112
AGTCCGAG	0.371
ACGAAACC	-0.0179
CACTCGAA	-0.267

Sequence	PBM E-score
CCAGACTA	-0.229
CTATCCGA	0.469
AAGGCCAA	-0.173
CGTTCCCC	-0.014
CATGCCGA	0.353
CGCGAAGA	0.112
AGGAAGAA	-0.278
AATACAGT	-0.194
GATCGGAA	0.425
GCATGAAA	-0.101
AGGCAGAC	-0.1
CCGAAATC	0.405
ACTTGACA	-0.05
CGTTCTCC	-0.0997
CCGCCGCA	0.0672
ACAAGGCT	-0.138
ACTTCCCA	-0.158
CTCGGTAA	0.431
CACACTAA	-0.194
ACCCGAGG	0.427
CGCTTCCG	0.402
GTGAAAGA	0.0652
CAGATCCC	0.00572
CTCGAGGA	-0.188
AGGACCCC	-0.0529

Sequence	PBM E-score
GGGAACTA	0.183
CCGGATAG	0.424
ACTCAGTG	-0.208
AAGGGGTC	-0.176
GATCCGTA	0.351
CTTTCGAA	-0.204
CCCGAAAC	0.339
GCAACGAC	0.0391
CGCGAGCG	-0.016
CCCGAAGC	0.371
CGCCGGAA	0.392
ACGAACAA	0.079
CGTGCCCA	0.00213
GCGAGCGA	-0.0989
GGGTCGAA	0.0324
GATTGAGA	-0.0336
AATAGGAG	-0.317
GCGTCGAA	-0.0895
GAGTACCC	0.0867
TTCCGGAA	0.46
CGATGATA	0.122
ATGATTCG	0.0336
ACCAATGC	-0.00399
ACGACCCG	0.251
GGAAAGTA	0.172

Sequence	PBM E-score
ATCAGCAC	-0.139
CACGAATA	-0.22
CGCACCGC	-0.00306
CCACTCCA	-0.146
ACAATCTG	-0.064
ATTAGAAT	-0.0347
AAAAGATT	-0.0765
GCATCTCA	-0.222
ATCCGACA	0.442
GTGCGGAA	0.289
CGGAAGTA	0.419
CCTCGGAA	0.484
GGCCCACC	0.0688
CCGAGCTA	0.424
GCCCGGAC	0.229
CGATCATC	0.0839
CCCGGATC	0.385
CGAGCCGA	0.399
CCGATAAG	0.269
TAAAACAA	-0.199
TGGATACA	-0.147
AGTTTAAT	-0.111
AGCTAAAA	-0.0535
CACGGAAG	0.36
ACCCGAGC	0.468

Sequence	PBM E-score
GTTTCCAA	-0.1
CTCACTTC	-0.141
AGGTTCCG	0.383
CGATGGTC	-0.158
GACGTACC	-0.0237
AACTCGGA	0.426
AAATGGGG	-0.344
GCCGGACC	0.196
AAAGTCGC	0.0621
AGTTTTCG	0.152
CGGAACTC	0.401
CATTCTCA	0.0317
ATTTCGGC	0.371
ATCTTCCG	0.436
TCGCATAA	-0.0545
GCTTCCTA	-0.0701
CAATTTAC	-0.00625
AACCTCGT	-0.062
CCCATTCA	-0.0249
GCGGCAAA	0.182
ACCCCGGA	0.232
CAGCGGTC	-0.186
CCTCCACC	-0.0886
ACCTCCCT	-0.111
ACTCGGCT	0.414

Sequence	PBM E-score
CTTAGAAC	-0.0637
ACGAAAAG	-0.23
CCGAAACA	0.364
GTCCGGAC	0.283
GCGAGGTA	-0.124
CTTCCGAA	0.479
AGGATACA	-0.261
CTGGCTGC	-0.108
ACCGAAAG	0.231
GCGCCGAC	0.195
CGCGAGAC	-0.0463
GAGCCGGA	0.348
CGCATCCA	-0.126
ATCGGTTA	0.368
CCGAACGC	0.415
TCCAGTCA	-0.0411
AAGAAACG	-0.084
ATTGTAGA	-0.132
TCCCGGAA	0.407
GGTTCCGA	0.468
ACCCAATG	-0.174
GCGAAGTA	-0.0361
CGGAGGAG	0.209
GTACTGAC	-0.0527
GATGCTTA	-0.00303

Sequence	PBM E-score
CCGAAGAC	0.374
AGCCAGAT	0.0138
CCTCCGGA	0.307
ATCCGCAT	0.348
CACGGGAC	0.214
CGGATCTA	0.391
CTCCCAAG	-0.114
TGACGAAA	-0.207
AGGCTGGG	-0.236
ACATCACC	0.0212
TGCGGAAA	0.299
CTGTCGGA	0.353
GGACGGAA	0.328
AAGATCCA	-0.0259
GCGGATCA	0.196
AGTTTAGG	-0.238
ACCTTCCG	0.4
TCCCGAAA	0.432
CCGACTAA	0.29
ACGAGGCG	-0.0457
ACGAGGTC	-0.278
GCTCCGGA	0.346
CCGCCGAA	0.4
ACGAATCA	-0.0567
AGGAAGTA	0.112

Sequence	PBM E-score
CCGAAAAG	0.384
AAGCCTAC	-0.253
CAAGCGAA	-0.201
AGCCGGGC	0.166
CGGAAATA	0.429
AGAGACCC	-0.0488
CTACTTGC	0.104
GAAGTAGA	-0.0217
CGTGCCAG	-0.186
AGCCGACC	0.293
CGAGTCAA	-0.0247
ACGCTCAT	-0.276
CGAGACGC	0.14
CCCTTACA	-0.0902
AGGAAAGC	-0.0848
GGTCGGCA	0.353
CCTCCCGC	0.133
GGGGTATA	0.06
AGTAGATA	-0.0337
AGTGCACC	0.0754
CTGAAGTC	0.0307
AGCTGTGC	-0.148
CTATCGGA	0.423
ATGTAAAG	-0.162
CCCCGGGA	0.307

Sequence	PBM E-score
ATCGGGAG	0.367
CTCGGAGC	0.395
GGATCGGA	0.402
AATCCCGC	0.225
GAGGAGTA	-0.00803
CGAAAACA	0.123
ATATCCTC	-0.03
GAGTCGGC	0.223
CGGAAAAG	0.373
CGGGCTGA	0.0911
ATTCCCGG	0.372
GTATCCTA	-0.107
ACCGGACA	0.128
TCGGAAAA	0.451
CAAAATGC	-0.121
CGATCCTA	-0.0737
CACCCGAC	0.384
AGTTCGTG	-0.157
GATTCGCA	-0.0177
GAAGCCGC	0.193
GTTGCCAA	-0.164
AAACCCGT	-0.00663
TCACCCGA	0.407
AGTATCCG	0.436
CCGAGGAG	0.393

Sequence	PBM E-score
AGTAAGCG	-0.0174
AGGAACTA	0.0365
CGTGGCAC	-0.178
CACCTGAG	-0.337
CCGAAGTC	0.417
CGAAATGC	0.124
ATTGGCTG	-0.167
AAGGCTAC	-0.0344
GACGAAAA	0.0557
GATCCAAA	-0.0151
CGTTCGGA	0.465
GATCAGGA	-0.029
CGTCTTTA	-0.0915
CTTTCGAC	-0.172
GCCTCGTA	-0.0917
ACCCGGGC	0.326
ATCGGATG	0.451
AAGAGTGG	-0.179
GGCGAGAC	-0.245
CAGCTCGA	-0.144
TGTCGTAA	-0.215
GCCGAGAC	0.392
AAGATTTA	0.0925
ACATCCTG	-0.0816
ACAGGCAT	-0.242

Sequence	PBM E-score
ACGGGACA	0.276
AAAACTTT	0.0161
AACCACAG	-0.177
ATTTTCGA	-0.256
TGTCCGAA	0.35
ACGATTCC	0.06
GCGGGAAA	0.306
TAGCCGAA	0.446
CCGAGCCC	0.444
CTTTGAGC	-0.151
ACGATCCG	0.399
GTCGGAAC	0.454
GCGGCTAA	0.287
CCTCGGTA	0.38
CAGGGAGA	-0.266
CGGACCGC	0.29
ACTCCCGA	0.411
ACGAGCCA	-0.307
CTTCCGGA	0.396
GTATAGGA	-0.287
CCGACGGA	0.404
AGGATATA	-0.0497
AGGAACTC	-0.0879
ATATTGGA	-0.0099
AAGGTACA	-0.341

Sequence	PBM E-score
CAGCGCGG	0.148
AGCACAGA	-0.121
GTCAGCTA	-0.259
AAGACTCC	-0.0274
GGTCGGAC	0.144
CCGGTAGA	0.264
AAATCCGA	0.396
TCACCCAA	-0.112
CAACCATA	-0.251
AGGGTATC	-0.0302
CGGAACCC	0.359
CAAGAAAG	-0.0821
CCAGCCCC	-0.0533
ATGCAAAT	-0.115
CACCCAAA	-0.0471
AGAGCCGA	0.39
GCCGAGCC	0.463
CGAGTAAA	0.143
ACTCGGTG	0.124
ATGTTCCG	0.448
ATTCCCGC	0.295
CAATTTGA	-0.046
AGGGCCCG	0.205
CACTTCCA	-0.0868
AGCTCGCC	-0.0787

Sequence	PBM E-score
ACCGGACG	0.146
ACCGGATC	0.353
CACTCGGA	0.422
CACGGTCA	-0.197
GCTTCCAA	-0.147
CAGAGATA	-0.182
ATCCGAAG	0.48
ATATCTGA	-0.0996
CTCCGGAC	0.285
CCGAATAC	0.425
AATCCGGA	0.363
GGCCTAAA	-0.102
ACTCTCCT	-0.272
GGCACAAA	0.104
CTCGGCGA	0.397
AGTCGGAA	0.451
CATTCGTC	-0.0104
CGGAAATC	0.366
ACGGAAAA	0.325
CAACTCAA	-0.0984
CCAACTTA	-0.00182
CAACCCGA	0.33
CCGTCGGC	0.329
GGGAACAA	0.225
AACAATGT	-0.0925

Sequence	PBM E-score
AGGAAGCC	0.0867
ATTGGATC	-0.0271
CAATTTAA	-0.105
ATGCGGGG	0.0133
CTCCGAAA	0.357
ATATCCAG	-0.114
AACGTTCG	0.113
AGACTGAG	-0.107
TCCCGGCA	0.298
GAATCCGA	0.4
AGTTCATC	-0.107
ATTCGGTA	0.36
ACACTGAG	-0.128
TCGGAAGA	0.455
CGGAAACC	0.347
ATCCGGCA	0.38
AAGTTCCG	0.434
TCGGCCGA	0.419
GCCGAGTA	0.374
ATCTTCGA	-0.171
